Data as given in PubChem BioAssay (NCATS).
Inconclusive results are not listed. Activity calls are given as the source filed them. Calls follow the shape of the dose curve; as a rule, active = well fitted curve in the direction sought with a large enough effect; inconclusive = small, poorly fitted or top-dose-only effect, or another doubt; inactive = no such curve, though single readings can be large; an effect the other way counts as inactive or inconclusive. Starred links: 1 amine or outer side, 2 acyl side, 3 side chain; linkers in the order of their positions; H or OH if unused. Positions of bridges follow the written chain, without caps; N, C: chain ends. Non-standard residues stand in square brackets, D forms with d. Residues, ends and D or L forms follow the SMILES beside them. Chains are numbered I, II in the order given. Actinocin(9to1) = Cc1c2oc3c(C)ccc(C(=O)[*:1])c3nc-2c(C(=O)[*:2])c(N)c1=O; NMeV = CN[CH](C(=O)O)C(C)C; Sar = CNCC(=O)O

Key:
[1] = test system: MKL-1; experiment: qHTS assay to identify novel small-molecules to repurpose for Merkel cell carcinoma treatment (AID 1296009); conditions: MCC and control cell lines, CellTiter-Glo viability, 72 h; series mostly up to 46 µM; also: nearly all actives have a fitted effect of over 60% in size; also: potency is read from the fitted curve at half-maximal effect
Procedure, shortened: (§1)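 CellTiter-Glo luminescence after 72 hr compound exposure at 37 degree celsius gave cell viability. Libraries NPC and MIPE were run as 8- and 11-point dose responses; RLUs normalized to DMSO (negative) and no-cell (cytotoxicity) controls.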

[2] = test system: MKL-2; experiment: as above; conditions: MCC and control cell lines, CellTiter-Glo viability, 72 h; series mostly up to 46 µM
Procedure, shortened: as §1

[3] = test system: UISO; experiment: as above; conditions: MCC and control cell lines, CellTiter-Glo viability, 72 h; series mostly up to 46 µM
Procedure, shortened: as §1

[4] = test system: WaGa; experiment: as above; conditions: MCC and control cell lines, CellTiter-Glo viability, 72 h; series mostly up to 46 µM
Procedure, shortened: as §1

[5] = test system: C33A; experiment: Primary qHTS to identify gynecologic anti-cancer compounds using libraries of approved drugs and bioactive compounds (AID 1345084); conditions: Gynecologic cancer cell panel viability, ATPlite luminescence, 48 h; series mostly up to 57.5 µM; also: nearly all actives have a fitted effect of over 55% in size; also: potency is read from the fitted curve at half-maximal effect
Procedure, shortened: (§2)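 Five-concentration response, 48 h; readout is ATP-driven luciferase luminescence.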

[6] = test system: CASKI; experiment: as above; conditions: Gynecologic cancer cell panel viability, ATPlite luminescence, 48 h; series mostly up to 57.5 µM
Procedure, shortened: as §2

[7] = test system: Es-2; experiment: as above; conditions: Gynecologic cancer cell panel viability, ATPlite luminescence, 48 h; series mostly up to 57.5 µM
Procedure, shortened: as §2

[8] = test system: HeLa; experiment: as above; conditions: Gynecologic cancer cell panel viability, ATPlite luminescence, 48 h; series mostly up to 57.5 µM
Procedure, shortened: as §2

[9] = test system: Hek293T; experiment: as above; conditions: Gynecologic cancer cell panel viability, ATPlite luminescence, 48 h, control line for the selectivity index; series mostly up to 57.5 µM
Procedure, shortened: as §2

[10] = test system: JEG-3; experiment: as above; conditions: Gynecologic cancer cell panel viability, ATPlite luminescence, 48 h; series mostly up to 57.5 µM
Procedure, shortened: as §2

[11] = test system: OV90; experiment: as above; conditions: Gynecologic cancer cell panel viability, ATPlite luminescence, 48 h; series mostly up to 57.5 µM
Procedure, shortened: as §2

[12] = test system: PA-1; experiment: as above; conditions: Gynecologic cancer cell panel viability, ATPlite luminescence, 48 h; series mostly up to 57.5 µM
Procedure, shortened: as §2

[13] = test system: Tov-21-G; experiment: as above; conditions: Gynecologic cancer cell panel viability, ATPlite luminescence, 48 h; series mostly up to 57.5 µM
Procedure, shortened: as §2

[14] = test system: Tov112D; experiment: as above; conditions: Gynecologic cancer cell panel viability, ATPlite luminescence, 48 h; series mostly up to 57.5 µM
Procedure, shortened: as §2

[15] = qHTS assay to identify inhibitors of the type 1 interferon - major histocompatibility complex class I in skeletal muscle: Counter screen cell viability and HiBit confirmation (AID 1347412); conditions: iHSKM muscle cells + IFN-b, HiBiT or CellTiter-Glo, 24 h; Potency: HiBiT; Viability, at 45.9 µM (top of the series); also: nearly all actives have a fitted effect of over 60% in size
Procedure, shortened: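 Duplicate plates, pinned identically: one read for HiBiT-tagged endogenous HLA-B luminescence, the other for ATP-content viability via CellTiter Glo. Cells were genome-engineered human myoblasts given 4 ng/ml IFN-b; compounds 12-pt, 1:3 from 46 uM final; 24 hr exposure.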

[16] = test system: SKOV3; experiment: Primary qHTS to identify gynecologic anti-cancer compounds using libraries of approved drugs and bioactive compounds (AID 1345084); conditions: Gynecologic cancer cell panel viability, ATPlite luminescence, 48 h; series mostly up to 57.5 µM; also: nearly all actives have a fitted effect of over 55% in size; also: potency is read from the fitted curve at half-maximal effect
Procedure, shortened: as §2

[17] = Drug repurposing screens with cells derived from glioblastoma tumor samples (AID 1345199); conditions: GBM patient neurospheres viability, ATP luminescence, 48 h; Potency: tumour line A; series mostly up to 46.1 µM; also: nearly all actives have a fitted effect of over 40% in size
Procedure, shortened: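 Primary testing used CD133+ neurospheres from four GBM patients, seven concentrations, 48 h exposure and ATP-based viability; confirmation added three slower-growing patient lines.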

Measured: Potency

CCCCC(=O)O[C@]1(C(=O)CO)[C@@H](C)C[C@H]2[C@@H]3CCC4=CC(=O)C=C[C@]4(C)[C@@]3(F)[C@@H](O)C[C@@]21C
not listed: [16] | [17]
inactive: all other assays above

CC(=O)OCC(=O)[C@@]12N=C(C)O[C@H]1C[C@H]1[C@@H]3CCC4=CC(=O)C=C[C@]4(C)[C@@H]3[C@@H](O)C[C@@]12C
inactive: [1] | [2] | [3] | [4]

CCOC(=O)C=C[C@H](C[C@@H]1CCNC1=O)NC(=O)[C@@H](CC(=O)[C@@H](NC(=O)c1cc(C)on1)C(C)C)Cc1ccc(F)cc1
inactive: [1] | [2] | [3] | [4]

OCCN1C[C@H](O)[C@@H](O)[C@H](O)[C@@H]1CO
inactive: [1] | [2] | [3] | [4]

CC(C)(C)[N+]([O-])=Cc1ccc(S(=O)(=O)O)cc1S(=O)(=O)O
inactive: [1] | [2] | [3] | [4]

N#CNC(=NCCCCCCOc1ccc(Cl)cc1)Nc1ccncc1
inactive: [2]
active: [1] 0.0012 µM | [3] 0.0059 µM | [4] 0.0033 µM

c1ccc(CNc2nc(NCc3ccccc3)c3ccccc3n2)cc1
inactive: [1] | [3] | [4]
active: [2] 18.7 µM

COC(=O)[C@H](CCCN=C(N)N)NS(=O)(=O)c1ccc(C)cc1
inactive: [1] | [2] | [3] | [4]

C[C@H](NC(=O)[C@@H](O)c1cc(F)cc(F)c1)C(=O)N[C@@H]1C(=O)N(C)c2ccccc2-c2ccccc21
inactive: [1] | [2] | [3] | [4]

CCCNS(=O)(=O)Nc1ncnc(OCCOc2ncc(Br)cn2)c1-c1ccc(Br)cc1
inactive: [1] | [2] | [3] | [4]

CCN(CC)Cc1ccc2cc(COC(=O)Nc3ccc(C(=O)NO)cc3)ccc2c1
active: [1] 1.87 µM | [2] 0.59 µM | [3] 3.72 µM | [4] 0.526 µM | [5] 3.55 µM | [6] 6.31 µM | [7] 6.31 µM | [8] 6.31 µM | [9] 10 µM | [10] 3.55 µM | [11] 1 µM | [12] 1.78 µM | [13] 7.94 µM | [14] 7.08 µM

Cc1c2oc3c(C)ccc(C(=O)NC4C(=O)NC(C(C)C)C(=O)N5CCCC5C(=O)N(C)CC(=O)N(C)C(C(C)C)C(=O)OC4C)c3nc-2c(C(=O)NC2C(=O)NC(C(C)C)C(=O)N3CCCC3C(=O)N(C)CC(=O)N(C)C(C(C)C)C(=O)OC2C)c(N)c1=O (centres undefined) (I: TVP[Sar][NMeV] / II: TVP[Sar][NMeV]; ester I:1-I:C, II:1-II:C; linker I:N-II:N via Actinocin(9to1); configuration not given here)
inactive: [1] | [2] | [3] | [4]

C[N+]1(C)[C@@H]2C[C@@H](OC(=O)C(O)(c3cccs3)c3cccs3)C[C@H]1[C@@H]1O[C@@H]12
not listed: [15] | [17]
inactive: all other assays above

O=C1NC(O)CCN1[C@@H]1O[C@H](CO)[C@H](O)[C@H]1O (some centres undefined)
inactive: [1] | [2] | [3] | [4]

CN(C)CC[C@H](c1ccc(Cl)cc1)c1ccccn1
inactive: [1] | [2] | [3] | [4]

COC1=C2C[C@@H](C)C[C@H](OC)[C@@H](O)[C@@H](C)C=C(C)[C@H](OC(N)=O)[C@@H](OC)C=CC=C(C)C(=O)NC(=CC1=O)C2=O
active: [1] 11.8 µM | [2] 8.33 µM | [4] 20.9 µM

CC(C)c1cc(C(C)C)c(CC(=O)NS(=O)(=O)Oc2c(C(C)C)cccc2C(C)C)c(C(C)C)c1
not listed: [3] | [8] | [9] | [12] | [17]
inactive: all other assays above

CCN(C(=O)c1c(O)c2c(Cl)cccc2n(C)c1=O)c1ccccc1
inactive: [1] | [2] | [4]

CCCCCCCCCCCCCCCC(=O)OC[C@@H](NC(=O)C(Cl)Cl)[C@H](O)c1ccc([N+](=O)[O-])cc1
inactive: [1] | [2] | [3] | [4] | [17]

Cn1cc(C2=C(c3c4n(c5ccccc35)CCC(CN)C4)C(=O)NC2=O)c2ccccc21 (centres undefined)
active: [1] 20.9 µM | [2] 20.9 µM | [4] 20.9 µM

CC(C)C[C@H](NC(=O)CNC(=O)c1cc(Cl)ccc1Cl)B1OC(=O)CC(CC(=O)O)(C(=O)O)O1 (some centres undefined)
active: [1] 0.743 µM | [2] 0.187 µM | [4] 0.209 µM

CN1CCCN(C(=O)c2cccc(-c3ccc(C=C4C(=O)Nc5ccc(Cl)cc54)o3)c2)CC1
active: [1] 5.26 µM | [2] 16.6 µM | [4] 16.6 µM
